Measurements reported in article PMC4336329 (PLoS ONE, 2015).
Among all 310,000 compounds or so, about 14,000 (4.5%) showed an effect of 50% or more. Effects have a minus sign here. Only a selection was taken, and strong results are over-represented in it overall.

molecular target: human ether-à-go-go-related gene (hERG) potassium channel (human, UniProt Q12809); assay: primary screen, population patch clamp on CHO cells stably expressing hERG; higher = less effect of the substance
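Further: peak tail current of the secondary pulse compared with the same well before compound.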

Chain of human ether-à-go-go-related gene (hERG) potassium channel (Q12809 whole entry, looked up): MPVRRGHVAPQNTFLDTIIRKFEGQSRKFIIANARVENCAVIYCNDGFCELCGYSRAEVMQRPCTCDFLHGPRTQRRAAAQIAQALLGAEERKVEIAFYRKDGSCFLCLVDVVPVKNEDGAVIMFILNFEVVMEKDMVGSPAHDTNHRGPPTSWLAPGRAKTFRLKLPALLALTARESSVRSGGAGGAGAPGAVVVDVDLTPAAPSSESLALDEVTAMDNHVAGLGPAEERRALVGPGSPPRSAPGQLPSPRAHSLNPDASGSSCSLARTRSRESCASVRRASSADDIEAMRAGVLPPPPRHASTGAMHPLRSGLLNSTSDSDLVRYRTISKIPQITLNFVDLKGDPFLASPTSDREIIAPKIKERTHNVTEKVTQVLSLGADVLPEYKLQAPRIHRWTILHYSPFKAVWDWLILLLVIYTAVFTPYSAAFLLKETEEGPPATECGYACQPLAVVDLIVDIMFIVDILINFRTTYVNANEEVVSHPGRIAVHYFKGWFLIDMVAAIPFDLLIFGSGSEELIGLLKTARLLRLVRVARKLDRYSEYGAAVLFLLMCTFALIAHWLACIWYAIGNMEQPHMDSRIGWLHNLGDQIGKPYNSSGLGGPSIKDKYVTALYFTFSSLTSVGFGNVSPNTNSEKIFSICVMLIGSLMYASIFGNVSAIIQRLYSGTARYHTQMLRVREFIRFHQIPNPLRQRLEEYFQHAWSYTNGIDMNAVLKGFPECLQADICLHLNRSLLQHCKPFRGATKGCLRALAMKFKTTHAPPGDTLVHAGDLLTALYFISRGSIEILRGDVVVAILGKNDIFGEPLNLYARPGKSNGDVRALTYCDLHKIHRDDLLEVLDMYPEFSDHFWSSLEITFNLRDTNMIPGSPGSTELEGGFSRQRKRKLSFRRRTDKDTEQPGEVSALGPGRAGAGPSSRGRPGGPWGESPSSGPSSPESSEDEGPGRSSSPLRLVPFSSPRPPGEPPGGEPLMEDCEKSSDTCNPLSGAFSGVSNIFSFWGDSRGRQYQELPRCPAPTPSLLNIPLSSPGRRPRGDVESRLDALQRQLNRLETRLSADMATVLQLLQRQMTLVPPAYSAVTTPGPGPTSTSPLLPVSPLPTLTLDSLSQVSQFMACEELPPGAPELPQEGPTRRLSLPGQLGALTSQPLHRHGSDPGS

| SMILES | hERG current change (%, negative = inhibition) at 10uM [%] |
| --- | --- |
| Cc1ccc(CSc2nc3c(c(=O)[nH]2)C(c2ccncc2)C2=C(CCCC2=O)N3)cc1 (stereo not shown) | 9.42 |
| CCN(CC)CCNC(=O)c1cc2c(-c3cccc(OC)c3)nn(C)c2s1 | -31.8 |
| Br.COc1ncnc2c1N=C1CC(C)(C)CC(N)=C1S2 | -10.4 |
| COc1ccc(-c2[nH]ncc2/C=N/NC(=O)c2ccncc2)c(OC)c1 | 13.8 |
| O=C(Nc1ccc(N2CCOCC2)c(F)c1)c1cccs1 | 1.9 |
| CCOC(=O)c1c(C)n(-c2ccccc2)c2ccc(O)cc12 | 13.8 |
| COc1ccc2c(c1)CCc1c(C(=O)NCCCn3ccnc3)noc1-2 | -50.2 |
| CN(Cc1ccc(F)cc1)Cc1nc(-c2cnccn2)no1 | 13.7 |
| CCCCCn1c(SCC#N)nc2cc(C(=O)NCC3CCCO3)ccc2c1=O (stereo not shown) | -52.7 |
| Cn1c(NC(=O)C[n+]2cc(-c3ccc(F)cc3)n3c2CCC3)cc(=O)n(C)c1=O.[Cl-] | 1.04 |
| CN(C)S(=O)(=O)N1CCN(CC(O)COc2ccc3cc(Br)ccc3c2)CC1 (stereo not shown) | -25.6 |
| CCCn1c(=NC(=O)c2ccco2)c(C(=O)OCC)cc2c(=O)n3ccccc3nc21 | -66.7 |
| O=S(=O)(c1cccs1)N1CN(Cc2ccc(Cl)cc2)c2nc3ccccc3nc21 | 3.75 |
| CC1=Nc2ccc(Br)cc2C(c2ccccc2)N1CC(=O)O (stereo not shown) | 33.7 |
| CCOc1ccccc1NC(=O)CN1CCC(C(=O)c2ccc(OC)cc2)CC1 | -65.9 |
| CN(CC(=O)Nc1ccccc1Cl)C(=O)C1CCN(C(=O)c2ccc(F)cc2)CC1 | -20.9 |
| Cc1ccc(C)c(-n2nnnc2SCC(=O)NCC2CCCO2)c1 (stereo not shown) | -4.18 |
| Cl.O.Oc1ccc2c3c1O[C@H]1c4[nH]c5ccccc5c4C[C@@]4(O)C(C2)N(CC2CC2)CC[C@]314 | -55.4 |
| COc1ccc(C(=O)/C=C/c2cc(OC)c(O)c(OC)c2)c(F)c1 | -52.3 |
| Cc1cccc(NC(=O)c2ccc([N+](=O)[O-])cc2Cl)n1 | -22.8 |
| O=C(Nc1ccc(S(=O)(=O)N2CCOCC2)cc1)c1ccc(F)cc1 | -6.51 |
| Cc1cccc(OCC(=O)Nc2ccc(S(=O)(=O)Nc3onc(C)c3C)cc2)c1C | 13.3 |
| CC(=O)Nc1cc(C(=O)N2CCN(C)CC2)ccc1Sc1ccc(C)cc1 | -13.5 |

| SMILES | hERG current change (%, negative = inhibition) at 10uM [%] |
| --- | --- |
| Oc1cccc(C2c3[nH]c4ccccc4c3CCN2Cc2ccc3c(c2)CCO3)c1 (stereo not shown) | 9.6 |
| CCCN1CCN(CCCNC(=O)c2ccc3c(Cl)c4c(nc3c2)CCCC4)CC1 | -61.1 |
| COC(=O)c1ccc(N2CCN(C)CC2)c(NC(=O)COc2ccccc2)c1 | -43.9 |
| OCC(O)CN(c1ccccc1)c1ccccc1 (stereo not shown) | 2.58 |
| CN(C)CCSc1nc(-c2ccccc2)nc2c1CCC2 | -61.3 |
| CN(Cc1ccccc1)C(=O)c1cc2ccccc2o1 | -23 |
| Cc1nc(NC(=O)C(Cl)Cl)sc1C(=O)N(C)C | 5.44 |
| CC(=O)N1CCN(C(=O)c2ccc(-n3c(C)ccc3C)cc2)CC1 | -1.54 |
| COc1ccc(N2CCN(S(=O)(=O)c3c(C)nc4sccn4c3=O)CC2)cc1 | -9.86 |
| CCOC(=O)C1(CCc2ccccc2)CCN(C2Cc3ccccc3C2)CC1 | -64.8 |
| COc1ccccc1N(CC(O)CN1CCCC1)S(=O)(=O)c1ccccc1 (stereo not shown) | -4.48 |
| COc1ccc(/C=N/NC(=O)c2ccoc2C)cc1OC | -9.75 |
| CC(C)(C)N=Cc1cc(-c2ccccc2)sc1O | -17.2 |
| CCOc1cccc(OCC)c2c(C)[n+](CC3CCCO3)c(C)c1-2.[O-][Cl+3]([O-])([O-])[O-] (stereo not shown) | -36.9 |
| CCN(CC)C(=O)c1ccccc1NC(=O)c1ccccc1SC | -39.6 |
| CCC1CCCCN1CCCNC(=O)CCNC(=O)Cn1cnc2ccccc2c1=O (stereo not shown) | -0.683 |
| CCSc1nnc2c(Cl)cc(Cl)cn12 | 5.28 |
| Cc1ccc(C)c(OC(C)C(=O)Nc2nccs2)c1 (stereo not shown) | 3.8 |
| CC(Oc1ccc(Br)cc1)C(=O)NCC(C)(C)N1CCOCC1 (stereo not shown) | -26 |
| Cc1noc(C)c1CSCC(=O)Nc1nc2ccc(Oc3ccccc3)cc2s1 | -13.6 |
| CC(=O)c1ccc(N2CCN(S(=O)(=O)c3ccc(-c4cc(C)no4)s3)CC2)cc1 | -1.08 |
| C=CCC1Cc2c(Br)cccc2C(CC=C)N1 (stereo not shown) | -7.3 |
| O=C(Nc1ccccc1)c1ccccc1N=Cc1ccccc1O | 2.2 |

| SMILES | hERG current change (%, negative = inhibition) at 10uM [%] |
| --- | --- |
| O=C(CN1CCN(S(=O)(=O)c2ccccc2)CC1)Nc1ccccc1C(=O)NC1CC1 | -27.1 |
| NC(=O)C1CCN(CC(O)CSc2ccccc2)CC1 (stereo not shown) | -0.00192 |
| O=C(N/N=C/c1ccc(-c2cccc(C(F)(F)F)c2)o1)c1ccccc1Br | 3.21 |
| Cc1ccc(CN2CC3CC(C2)c2cccc(=O)n2C3)cc1 (stereo not shown) | -5.29 |
| Cc1nc(C)c(-c2csc(NCc3ccco3)n2)s1 | -10.9 |
| Cc1ccc(-c2nn(-c3ccccc3)cc2/C=C2\SC(=S)N(CCCCCC(=O)O)C2=O)o1 | 15.1 |
| NC(=O)c1cc(S(=O)(=O)Nc2cccc(Cl)c2)cs1 | -61.2 |
| O=C(Nc1ccnn1C1CCN(Cc2c[nH]c3ccccc23)CC1)c1ccccc1 | -44.7 |
| Cc1ccc2[nH]c(O)c(N=NC(=O)C3CC3c3ccccc3)c2c1Br (stereo not shown) | -55.7 |
| CCC(=O)c1ccc(OCC(O)CN2CCN(S(=O)(=O)c3ccc(NC(C)=O)cc3)CC2)cc1 (stereo not shown) | -20.5 |
| CC(C)C(=O)N/N=C/c1ccc(OCc2ccccc2)cc1 | 17.8 |
| Cc1nc2ccc(S(=O)(=O)NCC(=O)NCc3ccc(Cl)cc3)cc2s1 | 17.4 |
| Cc1cccc2nc(CSc3nc4[nH]ncc4c(=O)n3-c3cccc(Cl)c3)cc(=O)n12 | -23.3 |
| O=C(Nc1nccs1)c1nc(-c2ccccc2)n(-c2ccccc2)n1 | 6.62 |
| CN1CCN(c2oc(-c3ccccc3Cl)nc2S(=O)(=O)c2ccccc2)CC1 | -47.9 |
| CNCC(O)CN(c1ccccc1)c1ccccc1 (stereo not shown) | -39.8 |
| COC(=O)C1=C(c2ccc(OC(F)(F)F)cc2)C[C@@H]2CC[C@H]1N2C(=O)NCC1CC1 | -58.6 |
| Cc1cc(OC(=O)c2ccccc2Cl)ccc1N1C(=O)CCC1=O | -1.98 |
| O=C(COC(=O)c1cc([N+](=O)[O-])ccc1N1CCOCC1)Nc1ccc(Cl)cc1 | -28.2 |
| O=C(CSc1ccc(-c2ccco2)nn1)Nc1ccc(F)cc1 | -68.5 |
| COc1ccc(CN2CCCC(CNC(=O)c3ccc(F)cc3)C2)c(C)c1C (stereo not shown) | -75.5 |
| CCCn1c2ccccc2c2cnn(CC(=O)NCCCN3CCCCC3)c(=O)c21 | -53.4 |
| CCOC(=O)C1=C(COC(=O)c2cccnc2Cl)NC(=O)NC1C (stereo not shown) | 6.19 |

| SMILES | hERG current change (%, negative = inhibition) at 10uM [%] |
| --- | --- |
| CC(C)(C)c1cc(NC(=O)C2CCCO2)no1 (stereo not shown) | 11.6 |
| O=C(CN1CCN(c2ccc(C(F)(F)F)cn2)CC1)NCc1ccc2c(c1)OCO2 | -65.3 |
| Cc1ccccc1OCCC(=O)OCC(=O)Nc1cc(S(=O)(=O)N2CCOCC2)ccc1Cl | -27.8 |
| CC(NC(=O)c1ccc([N+](=O)[O-])cc1[N+](=O)[O-])c1ccc(-c2ccccc2)cc1 (stereo not shown) | -1.64 |
| NC(=O)c1ccc(NC(=O)CSc2nnc(-c3cccnc3)n2Cc2ccco2)cc1 | 6.87 |
| Cc1ccc(C(=O)CSc2nc(N)cc(=O)[nH]2)cc1 | 2.68 |
| CCCN1C(=O)c2ccccc2NC1c1ccc(Cl)cc1 (stereo not shown) | -7.23 |
| CN(C)CCCOc1ccc2c(c1)Sc1ccccc1CC2=O.Cl | -74.3 |
| O=C(NC(Cc1c[nH]c2ccccc12)C(=O)O)c1ccccc1 (stereo not shown) | 1.22 |
| COc1ccc2c(c1OC)C(=O)N(C(C)C(=O)O)C2=O (stereo not shown) | 10.1 |
| COc1cc(CNCCc2c[nH]c3ccccc23)ccc1OCc1ccc(F)cc1.Cl | -48.4 |
| C(#Cc1ccccc1)C[N+]1(CC#Cc2ccccc2)CCCCC1.[Br-] | -55.8 |
| CCN(C(=O)COC(=O)c1cc(-c2ccccc2)nc2c1c(C)nn2-c1ccccc1)C1CCS(=O)(=O)C1 (stereo not shown) | 21.5 |
| Cc1cccc(NC(=O)NCCN2CCN(c3ccccc3)CC2)c1C | -9.69 |
| COc1ccc(NC(C)=O)cc1NC(C)C(=O)Nc1cc(C(F)(F)F)ccc1N1CCOCC1 (stereo not shown) | -60.1 |
| CN(C)CCCNC(=O)/C=C/c1ccc(OCc2c(F)cccc2Cl)cc1 | -67 |
| CC(=O)NC1(c2cccc(F)c2)CCN(C(=O)Nc2ccc(C#N)cc2)CC1 | -13.8 |
| CCOC(=O)c1ccc(NC(=S)N2CCC(O)CC2)cc1 | 18 |
| COc1ccccc1NC(=S)N(Cc1ccc(C)cc1)Cc1ccccn1 | -39.1 |
| CCCNC(=O)NC(C)C12CC3CC(CC(C3)C1)C2 (stereo not shown) | -12.6 |
| Cc1nn(-c2ccccc2)c(C)c1C(=O)OCC(=O)Nc1ccccc1 | -7.85 |
| O=C(CC(c1ccccc1)c1cc(Br)ccc1O)NCCN1CCOCC1 (stereo not shown) | -34.7 |
